Laboratory results: PubChem BioAssay (NCI)
“And” between values parts separate entries of the source, which are not always exact repeats. Equal entries are not always repeated. The panel holds about 79,000 compounds, 15% with a hit somewhere; the sample as a whole holds those more often. Where a structure was tested more than once in an assay, its records may differ in their call. The source made the active and inactive calls. No stated cut-off is given here; in the data, active means growth inhibition above about 70%; inactive means the rest.

Tests used:
[1] = NCI Yeast Anticancer Drug Screen. Data for the rad50 strain (AID 155);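 further: 0% = growth of vehicle-only cultures of the same strain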; settings: S. cerevisiae rad50 strain growth inhibition, stronger effect = higher value
How it was run: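 Relative growth inhibition (compound vs vehicle) was measured in yeast with a defined repair-gene alteration.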

[2] = NCI Yeast Anticancer Drug Screen. Data for the mec2-1 strain (AID 157); settings: S. cerevisiae mec2-1 strain, stronger effect = higher value
How it was run: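 Using mec2-1 yeast: add compound, measure growth, express inhibition versus vehicle-treated cultures.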

[3] = NCI Yeast Anticancer Drug Screen. Data for the sgs1 mgt1 strain (AID 161);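 further: 0% = growth of cultures given vehicle only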; settings: S. cerevisiae sgs1 mgt1 strain, stronger effect = higher value
How it was run: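 Growth of a repair-deficient yeast mutant was monitored after compound treatment and expressed as inhibition relative to vehicle-treated cultures.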

[4] = NCI Yeast Anticancer Drug Screen. Data for the cln2 rad14 strain (AID 165);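 further: 0% = growth equal to vehicle treated cultures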; settings: S. cerevisiae cln2 rad14 strain, stronger effect = higher value
How it was run: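 Yeast strain cln2 rad14, bearing defects in cell cycle control and DNA repair, serves as the test system; values reflect growth inhibition compared with vehicle.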

[5] = NCI Yeast Anticancer Drug Screen. Data for the bub3 strain (AID 167); settings: S. cerevisiae bub3 mutant strain, stronger effect = higher value
How it was run: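 Screening used yeast with an engineered genetic alteration affecting cell cycle control. Compound-exposed cultures were compared with vehicle cultures, and reduced growth was taken as inhibition.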

[6] = NCI Yeast Anticancer Drug Screen. Data for the mlh1 rad18 strain (AID 175); settings: S. cerevisiae mlh1 rad18 strain growth inhibition, stronger effect = higher value
How it was run: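 Steps: expose repair-defective yeast to compound; measure growth; express inhibition against vehicle-treated controls.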

[7] = at 5.0 µM (retest, dose inferred, filed as 0.5)
[8] = at 50.0 µM (retest, dose inferred, filed as 5.0)

Measured: growth inhibition

CC1(C)N(OC2CCCCO2)C(c2ccccc2)C(c2ccccc2)=[N+]1[O-] (configuration not stated)
inactive: [1]; [7] 18% | [1]; [8] 24% | [1]; at 50.0 µM 34% | [2]; [7] 12% | [2]; [8] 21% | [2]; at 50.0 µM 3.05% | [3]; [7] 18% | [3]; [8] 18% | [3]; at 50.0 µM -13.7% | [4]; [7] 17% | [4]; [8] 27% | [4]; at 50.0 µM 7.4% | [5]; [7] 19% | [5]; [8] 25% | [5]; at 50.0 µM -23% | [6]; [7] 21% | [6]; [8] 24% | [6]; at 50.0 µM -6.55%

CCOC(=O)C1=C(C(=O)c2ccc(OC)cc2)C(c2c(Cl)cccc2Cl)C(C(=O)c2ccc(OC)cc2)=C(C(=O)OCC)N1
active: [2]; at 50.0 µM 71% | [3]; at 50.0 µM 70.3% | [4]; at 50.0 µM 88.2% | [5]; at 50.0 µM 88.7% | [6]; at 50.0 µM 81.8%
inactive: [1]; [7] 8% | [1]; [8] 19% | [1]; at 50.0 µM 53.9% | [2]; [7] 6% | [2]; [8] 35% | [3]; [7] 19% | [3]; [8] -5% | [4]; [7] -19% | [4]; [8] 18% | [5]; [7] 14% | [5]; [8] 7% | [6]; [7] 6% | [6]; [8] 0%

CCOC(=O)c1c(CN2CCNCC2)nc2ccc(Cl)cc2c1-c1ccccc1
inactive: [1]; [7] 30% | [1]; [8] 30% | [1]; at 50.0 µM 29.4% | [2]; [7] 35% | [2]; [8] 35% | [2]; at 50.0 µM 14.2% | [3]; [7] 26% | [3]; [8] 26% | [3]; at 50.0 µM 68% | [4]; [7] 23% | [4]; [8] 23% | [4]; at 50.0 µM 41.1% | [5]; [7] 29% | [5]; [8] 29% | [5]; at 50.0 µM 27.6% | [6]; [7] 32% | [6]; [8] 32% | [6]; at 50.0 µM 39.5%

Nc1ncnc(N)c1N=O
inactive: [1]; [7] -19% | [1]; [8] 1% | [1]; at 50.0 µM 39% and 21.6% | [2]; [7] -13% | [2]; [8] -3% | [2]; at 50.0 µM 32.5% and 4.05% | [3]; [7] 5% | [3]; [8] 3% | [3]; at 50.0 µM 67.5% and 35.1% | [4]; [7] 11% | [4]; [8] 28% | [4]; at 50.0 µM 39.3% and 31.2% | [5]; [7] -2% | [5]; [8] 54% | [5]; at 50.0 µM 62.6% and 53.2% | [6]; [7] -3% | [6]; [8] 15% | [6]; at 50.0 µM 34.5% and 26.6%

O=C1OC(c2cccnc2)OC(c2ccccc2)=C1C(=O)c1ccccc1 (configuration not stated)
inactive: [1]; [7] 5% | [2]; [7] 23% | [3]; [7] 4% | [4]; [7] 12% | [5]; [7] -4% | [6]; [7] 33%
active: [1]; [8] 99% | [1]; at 50.0 µM 99.4% | [2]; [8] 99% | [2]; at 50.0 µM 99.5% | [3]; [8] 98% | [3]; at 50.0 µM 99.5% | [4]; [8] 99% | [4]; at 50.0 µM 98.7% | [5]; [8] 99% | [5]; at 50.0 µM 98.8% | [6]; [8] 99% | [6]; at 50.0 µM 99.2%

COc1cccc(NC(=S)N2CCCCC2)c1
inactive: [1]; [7] -158% | [1]; [8] -160% | [1]; at 50.0 µM 38.4% | [2]; [7] -51% | [2]; [8] -58% | [2]; at 50.0 µM -0.45% | [3]; [7] -69% | [3]; [8] -61% | [3]; at 50.0 µM -8.25% | [4]; [7] -69% | [4]; [8] -102% | [4]; at 50.0 µM -82.4% | [5]; [7] -60% | [5]; [8] -58% | [5]; at 50.0 µM 14.7% | [6]; [7] -132% | [6]; [8] -151% | [6]; at 50.0 µM 20.9%

CCC[CH2][Sn]1([CH2]CCC)[O]N=C(c2ccccc2)C(c2ccccc2)[O]1 (configuration not stated)
inactive: [1]; [7] 19% | [1]; [8] 19% | [2]; [7] 20% | [2]; [8] 20% | [3]; [7] -1% | [3]; [8] -1% | [4]; [7] 8% | [4]; [8] 8% | [5]; [7] 12% | [5]; [8] 12% | [6]; [7] 12% | [6]; [8] 12%
active: [1]; at 50.0 µM 88.4% | [2]; at 50.0 µM 87.8% | [3]; at 50.0 µM 89.4% | [4]; at 50.0 µM 79.7% | [5]; at 50.0 µM 78.8% | [6]; at 50.0 µM 79.9%

Oc1ccccc1C=Nc1ccccc1N=Cc1ccccc1O
67% (inactive) and 87.2% (active): [5]; at 50.0 µM
52% (inactive) and 86% (active): [5]; [8]
inactive: [1]; [7] -16% and -2% | [2]; [7] -34% and -4% | [3]; [7] -12% and -1% | [4]; [7] 7% and -12% | [4]; at 50.0 µM 59.5% and 8.6% | [5]; [7] 14% and -3% | [6]; [7] -17% and -4%
active: [1]; at 50.0 µM 85% and 81.4% | [2]; [8] 98% and 85% | [2]; at 50.0 µM 78.9% and 89% | [3]; [8] 76% and 91% | [6]; [8] 98% and 97% | [6]; at 50.0 µM 76.3% and 93%
68% (inactive) and 96% (active): [1]; [8]
67.8% (inactive) and 91.3% (active): [3]; at 50.0 µM
39% (inactive) and 95% (active): [4]; [8]

CC(=O)OC1CC2C(C)(C)C(=O)C=C[C@]2(C)C2CCC3(C)C(=CC(=O)C3c3ccoc3)[C@]12C (some centres not stated)
active: [3]; [8] 86% | [3]; at 50.0 µM 87%
inactive: [1]; [7] -4% | [1]; [8] 40% | [1]; at 50.0 µM 65.4% | [2]; [7] -8% | [2]; [8] 38% | [2]; at 50.0 µM 65.3% | [3]; [7] -1% | [4]; [7] 19% | [4]; [8] 52% | [4]; at 50.0 µM 18.7% | [5]; [7] 7% | [5]; [8] 58% | [5]; at 50.0 µM 56.9% | [6]; [7] -1% | [6]; [8] 52% | [6]; at 50.0 µM 56.4%

O=C(CNCc1ccccc1)Oc1c(Cl)c(Cl)c(Cl)c(Cl)c1Cl
inactive: [1]; [7] 3% | [1]; [8] 32% | [2]; [7] 22% | [2]; [8] 43% | [2]; at 50.0 µM 62.5% | [3]; [7] -13% | [3]; [8] 55% | [4]; [7] -5% | [4]; [8] 11% | [4]; at 50.0 µM 51.4% | [5]; [7] -4% | [5]; [8] 31% | [5]; at 50.0 µM 20% | [6]; [7] 29% | [6]; at 50.0 µM 64.7%
active: [1]; at 50.0 µM 72.5% | [3]; at 50.0 µM 85.2% | [6]; [8] 73%

O=S(O)CCCCSSCC(O)C(O)CSSCCCCS(=O)O (configuration not stated)
inactive: [1]; [7] -7% | [1]; [8] 21% | [1]; at 50.0 µM 49.4% | [2]; [7] 12% | [2]; [8] 44% | [2]; at 50.0 µM 56.1% | [3]; [7] 6% | [3]; [8] 50% | [4]; [7] -10% | [4]; [8] 24% | [4]; at 50.0 µM 37% | [5]; [7] 3% | [5]; [8] 55% | [5]; at 50.0 µM 57.5% | [6]; [7] 3% | [6]; [8] 33%
active: [3]; at 50.0 µM 78.8% | [6]; at 50.0 µM 73%

Cc1ncc(C[n+]2cccc(CCO)c2C)c(N)n1
active: [6]; at 50.0 µM 72% and 71.2%
87.5% (active) and 64% (inactive): [3]; at 50.0 µM
inactive: [1]; [7] 4% and 16% | [1]; [8] 31% and 48% | [1]; at 50.0 µM 55.7% and 46.5% | [2]; [7] 19% and 11% | [2]; [8] 60% and 49% | [2]; at 50.0 µM 40.5% and 38% | [3]; [7] -15% and 10% | [3]; [8] 62% and 68% | [4]; [7] 1% and 9% | [4]; [8] 24% and 18% | [4]; at 50.0 µM 58.1% and 24.5% | [5]; [7] -4% and 5% | [5]; [8] 14% and 36% | [5]; at 50.0 µM 8.65% and 29.9% | [6]; [7] 10% and 15% | [6]; [8] 63% and 48%

COc1ccc(/C=C2\C=Nc3ccccc32)cc1
inactive: [1]; [7] 12% | [1]; [8] -10% | [1]; at 50.0 µM 12.7% | [2]; [7] -3% | [2]; [8] 10% | [2]; at 50.0 µM -5.7% | [3]; [7] 0% | [3]; [8] -3% | [3]; at 50.0 µM 17.9% | [4]; [7] 28% | [4]; [8] 25% | [4]; at 50.0 µM 10.4% | [5]; [7] 18% | [5]; [8] 30% | [5]; at 50.0 µM 33.7% | [6]; [7] 12% | [6]; [8] 11% | [6]; at 50.0 µM 4.55%

N#CCCC(CCC#N)(CCC#N)C(=O)c1ccccc1
inactive: [1]; [7] 10% | [1]; [8] 4% | [1]; at 50.0 µM 11.6% and 20.9% | [2]; [7] -15% | [2]; [8] -6% | [2]; at 50.0 µM 15.8% and -3.15% | [3]; [7] 7% | [3]; [8] 8% | [3]; at 50.0 µM 33.2% and -28.8% | [4]; [7] 4% | [4]; [8] 14% | [4]; at 50.0 µM 26.1% and 18.9% | [5]; [7] 10% | [5]; [8] 23% | [5]; at 50.0 µM 18.1% and 7.55% | [6]; [7] 20% | [6]; [8] 12% | [6]; at 50.0 µM 20.2% and 26.8%
